Measurements published in PubChem BioAssay AID504444 (National Center for Advancing Translational Sciences (NCATS), 2011).
Values joined by “and” are separate entries in the source; they are usually repeats but may differ in a detail not shown here. Equal entries are not always repeated. About 7,500 (2.1%) of roughly 360,000 compounds were called active. Roughly 20% stayed inconclusive and do not appear here. Calls come from the whole dose curve; as a rule, active = well fitted inhibition curve with a large enough effect; inconclusive = small, poorly fitted or top-dose-only effect, or effect the other way; inactive = flat fitted curve, though single readings scatter. Shown is part of a subset that was picked to be rich in actives. A structure can be active in one record and inactive in another.

Assay: Nrf2 qHTS screen for inhibitors; note: nearly all actives have a fitted effect of over 60% in size
Details: A549 ARE-Fluc reporter, luciferase luminescence, 18-24 h; series mostly up to 46 µM; activity change, negative = inhibition: at the top concentration
Outline: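 Two sequential reads on A549 ARE_Fluc cells exposed to compound for 18-24 h: a CellTiter-Fluor fluorescence read for viability, then a luciferase luminescence read for Nrf2/ARE activity.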
% is set by controls: 0 for no effect and ±100 for the full control effect; potency is the fitted concentration of half-maximal effect.

| Compound | activity change, negative = inhibition | Potency |
| --- | --- | --- |
| O=C(NCc1ccccc1)c1cccc(NC(=O)C2CCCCC2)c1 | -2.53% (inactive) | – |
| N#CCSc1nc2c(c(=O)n1Cc1ccccc1)C1(CCCC1)Cc1ccccc1-2 | 10.3% (inactive) | – |
| COc1cc(C)cc(CN2CCC(Cc3ccccc3)CC2)c1O | -6.3% (inactive) | – |
| CCC1(C)Cc2c(sc3nc4n(c(=O)c23)CCCS4)CO1 (stereo unspecified) | 1.02% (inactive) | – |
| COc1ccc(-c2ccc3ncnc(NCc4cccs4)c3c2)cc1OC | -24.9% (inactive) | – |
| Cc1cc(C(=O)OCC(=O)Nc2nccs2)c2ccccc2n1 | 19.8% (inactive) | – |
| CN(C(=O)c1cccc(NC(=O)Cc2ccc(NC(=O)C3CCN(C(=O)C4CCCCC4)CC3)cc2)c1)C1CCC1 | 5.92% (inactive) | – |
| O=C(NN=Cc1ccccc1O)NN=Cc1ccccc1O | 0.438% (inactive) | – |
| Cc1ccc(NC(=O)CN(C)C(=O)c2cccc(S(=O)(=O)N3CCCC3)c2)cc1 | 0.0961% (inactive) | – |
| CCCOC(=O)c1cc2ccccc2oc1=O | -4.8% (inactive) | – |
| Cc1cc(C(=O)OCC(=O)Nc2nnc(C(C)C)s2)c2ccccc2n1 | -6.29% (inactive) | – |
| CCOc1ccc2nc(NC(=O)c3cc([N+](=O)[O-])ccc3N3CCOCC3)sc2c1 | -23.6% (inactive) | – |
| O=C(CSc1ncnc2scc(-c3ccccc3)c12)NCc1ccc2c(c1)OCO2 | -28.7% (inactive) | – |
| O=C1C=C(c2cccc(Cl)c2)C[C@@H](c2ccc(F)cc2)C1 | -1.21% (inactive) | – |
| O=C(OCCOc1ccccc1F)c1cc(S(=O)(=O)N2CCOCC2)ccc1F | -14.5% (inactive) | – |
| Cc1ccc(/C=C(\C#N)C(=O)Nc2cc(C)ccc2C)cc1 | 5.62% (inactive) | – |
| CCOc1ccc(S(=O)(=O)c2cn(Cc3ccc(OC)cc3)c3ccc(F)cc3c2=O)cc1 | -7.26% (inactive) | – |
| O=C(c1cc(COc2ccc(F)c(F)c2)on1)N1CCOCC1 | 0% (inactive) | – |
| COC(=O)[C@]1(Cc2ccccc2)N[C@H](CN(C)S(=O)(=O)c2ccc(OC(F)(F)F)cc2)[C@@H]2C(=O)N(Cc3ccccc3)C(=O)[C@@H]21 | 1.61% (inactive) | – |
| Cc1cccc(NC(=O)Cn2cc(S(=O)(=O)Cc3ccccc3Cl)c3ccccc32)c1 | -4.12% (inactive) | – |
| COc1cc(NS(=O)(=O)c2ccc(NC(C)=O)cc2)cc(OC)c1 | – | 5.8 µM (active) |
| O=C(c1ccc2c(c1)OCCO2)C1CCN(S(=O)(=O)c2cccc(F)c2)CC1 | – | 14.6 µM (active) |
| O=C(CN1CCN(C2CCS(=O)(=O)C2)CC1)N1N=C(c2ccc(Cl)cc2)CC1c1ccco1 (stereo unspecified) | -19.2% (inactive) | – |

| Compound | activity change, negative = inhibition | Potency |
| --- | --- | --- |
| CN(C)CCNC(=O)c1ccc(Cl)c2cc3ccccc3nc12 | – | 18.4 µM (active) |
| Cc1cccc(NC(=O)c2cccc(C(F)(F)F)c2)c1 | 9.33% (inactive) | – |
| CC1C(C)N(C(=O)CCl)c2ccccc2N1C(=O)CCl (stereo unspecified) | – | 18.4 µM (active) |
| CCCCNC(=O)C(C)N(CCN(C)C)C(=O)CCCN1C(=O)NC(c2ccc(Cl)cc2)C(C(=O)OCc2ccccc2)=C1C (stereo unspecified) | 6.22% (inactive) | – |
| Cc1cccc(NC(=O)CN(c2ccc(C(C)C)cc2)S(=O)(=O)c2c(C)nn(C)c2C)c1C | -22.6% (inactive) | – |
| O=C(COC(=O)c1c2c(nc3ccccc13)/C(=C\c1cccs1)CCC2)Nc1ccccc1Cl | -9.33% (inactive) | – |
| C/C(=N\NC(=O)Cc1ccc(F)cc1)c1ccc(F)cc1 | -2.05% (inactive) | – |
| CC(C)(C)c1ccc(Oc2ccc(N)cc2)cc1 | – | 4.11 µM (active) |
| Cc1ccc(S(=O)(=O)NCC2CCC(C(=O)N3CCOCC3)CC2)cc1 (stereo unspecified) | 2.72% (inactive) | – |
| Cc1ccccc1C(=O)Nc1cc(C)c(O)c(-c2nc3ccccc3o2)c1 | 6.96% (inactive) | – |
| CCC(=O)N1CCc2cc(Br)cc(S(=O)(=O)CCC(=O)N3CCN(c4ccc(F)cc4)CC3)c21 | 3.12% [at 9.27 µM] (inactive) | – |
| COc1ccc2cc(CNc3ccc(OC)c(OC)c3)c(=O)n(CC(=O)Nc3ccccc3F)c2c1 | 0.0911% (inactive) | – |
| COC(=O)c1c(NC(=O)CCCC(=O)O)sc2c1CCCCC2 | – | 5.17 µM (active) |
| Cc1ccc(S(=O)(=O)N2CCCC(C(=O)N3CCN(C)CC3)C2)cc1 (stereo unspecified) | – | inactive |
| CC(=O)Nc1nc2ccccc2n1Cc1ccc(C)cc1 | – | 18.4 µM (active) |
| Cc1ccc2oc3c(c(=O)c2c1)C(c1ccc(O)cc1)N(Cc1ccc2c(c1)OCO2)C3=O (stereo unspecified) | -8.81% (inactive) | – |
| CSc1ncc(Sc2ccccc2)c(C(=O)O)n1 | 0.799% (inactive) | – |
| CCCN(C(=O)COC(=O)CNS(=O)(=O)c1ccc(NC(C)=O)cc1)C1CCS(=O)(=O)C1 (stereo unspecified) | 12.7% (inactive) | – |
| Cc1n[nH]c(C)c1S(=O)(=O)N1CCCC(C(=O)Nc2ccc(Br)cc2)C1 (stereo unspecified) | – | inactive and 14.6 µM (active) |
| O=C(c1cccs1)c1cn(CCOc2ccc(Cl)cc2)c2ccccc12 | -11% (inactive) | – |
| O=[N+]([O-])c1ccc(COc2ccccc2CN2CCOCC2)cc1 | -26.8% (inactive) | – |
| Cc1cccc(N2CCN(C(=O)CCS(=O)(=O)c3ccc4c(c3)NC(=O)C(C)S4)CC2)c1C (stereo unspecified) | – | 2.59 µM (active) |
| CC(=O)c1ccccc1NC(=O)C1CC(=O)N(c2ccc3c(c2)OCCO3)C1 (stereo unspecified) | 15.8% (inactive) | – |

| Compound | activity change, negative = inhibition | Potency |
| --- | --- | --- |
| CC1CCCC(NC(=O)c2cc(S(=O)(=O)N3CCCCC3)ccc2Cl)C1C (stereo unspecified) | 12.3% (inactive) | – |
| COc1cc(OC)cc(-c2c(-c3ccc(F)cc3)c3cc(-c4ccc5cc[nH]c5c4)ccc3n2C)c1 | -11.2% (inactive) | – |
| COc1ccc(-c2cc(-c3nc(-c4cc(OC)c(OC)c(OC)c4)no3)[nH]n2)c(OC)c1 | -8.11% (inactive) | – |
| CCOC(=O)C1=C(CN2CCc3ccccc32)NC(=O)NC1c1ccc(Cl)cc1 (stereo unspecified) | – | 16.4 µM (active) |
| COc1ccc(S(=O)(=O)N2CCOCC2)cc1NC(=O)Cc1c(F)cccc1Cl | -7.15% (inactive) | – |
| Cc1ccc(C)n1NC(=O)c1ccc([N+](=O)[O-])cc1 | -6.57% (inactive) | – |
| CN(C)c1ccc(C(=O)NCC(=O)OC(C(=O)Nc2cc(C(F)(F)F)ccc2Cl)c2ccccc2)cc1 (stereo unspecified) | 6.05% (inactive) | – |
| COc1ccc(CNC(=O)CCc2c(C)nn(-c3ccc(N4CCCC4)nn3)c2C)cc1 | 11.6% (inactive) | – |
| COC1C(CO)OC(n2cnc3c(=S)nc(N)[nH]c32)C1O (stereo unspecified) | -1.21% (inactive) | – |
| Cc1ccc(OCCNC(=O)c2cccc(S(=O)(=O)N3CCN(Cc4ccccc4)CC3)c2)cc1 | – | 11.6 µM (active) |
| O=C(Cn1c(=O)n(Cc2cccs2)c(=O)c2cccnc21)Nc1ccc(F)cc1 | 7.02% (inactive) | – |
| Cc1ccc(NC(=O)CCC(=O)N2CCC(c3ccccc3)=N2)cc1S(=O)(=O)N1CCCCC1 | -25.3% (inactive) | – |
| COc1ccc(CNC(=O)C(NS(=O)(=O)c2cccc3nsnc23)C(C)C)cc1 (stereo unspecified) | -4.3% (inactive) | – |
| OCCNc1ncnc2oc(-c3ccco3)c(-c3ccco3)c12 | 3.43% (inactive) | – |
| COc1ccccc1N1CCN(C(=O)CN(Cc2ccc(Cl)cc2)S(C)(=O)=O)CC1 | – | 23.1 µM (active) |
| COc1cccc(-c2nc(CS(=O)(=O)CC(=O)N3CCN(c4cc(C)ccc4C)CC3)c(C)o2)c1 | – | 2.59 µM (active) |
| CCC(=O)Nc1nc2ccccc2n1Cc1ccccc1C | -17.9% (inactive) | – |
| CCCCNC(=O)c1ccc2c(c1)NC(=O)C(C(C)C)N2 (stereo unspecified) | -6.85% (inactive) | – |
| COc1ccc2[nH]c3nc(SCC(=O)NC4CC4)nnc3c2c1 | 0.184% (inactive) | – |
| CCOC(=O)C1CCCN(C(=O)c2ccc3c(c2)sc2nc(-c4ccc(CC)cc4)cn23)C1 (stereo unspecified) | -9.95% (inactive) | – |
| O=C(NC(c1ccco1)c1cc(Cl)c2cccnc2c1O)c1ccccc1 (stereo unspecified) | -22% (inactive) | – |
| CCN(CC)S(=O)(=O)c1ccc(CNC(=O)CN2C(=O)NC3(CCc4ccccc43)C2=O)cc1 (stereo unspecified) | -5.28% (inactive) | – |
| Cc1ccc(CNC(=O)c2cc(-c3ccccc3C)n(CC3CC(c4cccc([N+](=O)[O-])c4)=NO3)n2)cc1 (stereo unspecified) | -13.2% (inactive) | – |

| Compound | activity change, negative = inhibition | Potency |
| --- | --- | --- |
| CCN(CC)S(=O)(=O)c1ccc(C(=O)N=c2sc3cccc(OC)c3n2C)cc1 | 8.13% (inactive) | – |
| Cc1nc(SCC(=O)NC2CCCCC2C)c(C#N)c(C)c1C (stereo unspecified) | 16.3% (inactive) | – |
| CCc1nn(CC(=O)Nc2cc(C)cc(C)c2)c(=O)c2cc3sccc3n12 | 9.2% (inactive) | – |
| O=C(Cc1cccs1)N1CCCC(c2nc(-c3ccc(S(=O)(=O)N4CCCC4)cc3)no2)C1 (stereo unspecified) | – | 23.1 µM (active) |
| O=C1CC(c2ccccc2)=NN1c1ccc([N+](=O)[O-])cc1 | -13.5% (inactive) | – |
| O=C(c1ccc(F)cc1)N1CCCC(c2nc(-c3cccs3)no2)C1 (stereo unspecified) | 11.9% (inactive) | – |
| CC(C)c1ccc(C2CC(=O)N3CN(C4CCCCC4)CSC3=C2C#N)cc1 (stereo unspecified) | -16.3% (inactive) | – |
| CC(NS(=O)(=O)c1ccc(Cl)cc1)C(=O)Nc1ccc2c(c1)OCCO2 (stereo unspecified) | 0.41% (inactive) | – |
| N#Cc1ccc(Oc2ccc(C(F)(F)F)cc2NC(=O)c2ccc(F)cc2)cc1 | 22.2% (inactive) | – |
| COc1cc2nc(NCC(C)c3ccccc3)n3nc(-c4ccccc4)nc3c2cc1OC (stereo unspecified) | 22% (inactive) | – |
| CCOC(=O)c1cnc(-n2nc(C)cc2C)nc1Nc1cccc(C(C)=O)c1 | 3.3% (inactive) | – |
| Cc1sc2ncn(CC(=O)N3CCN(c4ccc(F)cc4)CC3)c(=O)c2c1S(=O)(=O)N1CCN(c2ncccn2)CC1 | -18% (inactive) | – |
| Cc1ccccc1-c1cc(C(=O)NCC2CC2)n(CC2CC(c3cccnc3)=NO2)n1 (stereo unspecified) | -9.82% (inactive) | – |
| Cc1ccc(C)c(N2CCN(Cc3nnc(-c4ccccc4)o3)CC2)c1 | 0.374% (inactive) | – |
| COc1ccccc1NC(=O)c1sc2nc(C)c(C(=O)Nc3ccc(Cl)cc3)c(-c3ccc(Br)cc3)c2c1N | 6.36% [at 9.27 µM] (inactive) | – |
| CCCCn1c(SCc2ncc(-c3ccccc3)o2)nc2cc(S(N)(=O)=O)ccc21 | – | 14.6 µM (active) |
| Cc1ccc(NC(=O)C(C)Sc2nnc(C3CC3)n2C2CC2)cc1S(=O)(=O)N1CCOCC1 (stereo unspecified) | -20.8% (inactive) | – |
| Cc1ccc(SCC(=O)N2CCN(c3ccc(F)cc3)CC2)cc1 | -9.47% (inactive) | – |
| COc1cc(OC)cc(-c2c(C#Cc3ccsc3)c3cc(-c4ccc(OC)cc4F)ccc3n2C)c1 | -9.99% (inactive) | – |
| Cc1ccc(OCC(=O)NCCCNC(=O)c2ccco2)cc1C | -1.07% (inactive) | – |
| COc1ccc(CCC(=O)Nc2ccc(Cl)c(S(=O)(=O)N3CCOCC3)c2)cc1OC | – | 18.4 µM (active) |
| Cc1ccc(Cn2c(C)c3cnn(CC(=O)NCCN4CCOCC4)c(=O)c3c2C)cc1 | -21.8% (inactive) | – |
